A short description of experiment [1]: Viability qHTS for spleen associated tyrosine kinase inhibitor (SYKi) naive MV4-11 cells (AID 1963823). Further: nearly all actives have a fitted effect of over 40% in size. Further: potency means the concentration at half of the fitted maximal effect. In outline: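 Compounds were dispensed acoustically onto plates, MV4-11 cells (SYKi-naive) added at 500 per well, and plates incubated 72 hr at 37 C. CellTiter-Glo was added and luminescence measured after 10 min.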
On the technique in general: Quantitative high-throughput screening tests each substance at several concentrations.

Experiment [2] in a line: Quantitative highthroughput screen to assess conditional lethalithy of NOMO1 cells grown in RPMI1640 with untreated serum (RPMI+s) (AID 1963876).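 Further: 100% = DMSO wells and 0% = empty wells without cells; nearly all actives have a fitted effect of over 35% in size.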 In outline: (§1)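 Each medium arm—HPLM with 10% dialyzed FBS, or RPMI1640 with 5 mM glucose and 10% untreated or dialyzed FBS—was screened against an 11-point, 3-fold compound titration for 48 h at 37 °C, with CellTiter-Glo luminescence as endpoint.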

Experiment [3] can be described thus: Quantitative highthroughput screen to assess conditional lethalithy of NOMO1 cells grown in RPMI1640 with dialyzed fetal bovine serum (RPMI+ds) (AID 1963877).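 Further: series mostly up to about 46 µM; 100% = DMSO control wells and 0% = empty wells; nearly all actives have a fitted effect of over 30% in size.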 In outline: as §1
Experiment [4] in a line: Quantitative highthroughput screen to assess conditional lethalithy of NOMO1 cells grown in Human Plasma-Like Medium with dialyzed fetal bovine serum (HPLM+ds) (AID 1963878).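 Further: 100% = DMSO wells and 0% = empty wells on each plate; nearly all actives have a fitted effect of over 35% in size.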 Summed up:
as §1

The nature of experiment [5]: Quantitative highthroughput screen to assess conditional lethalithy of P12 Ichikawa cells grown in Human Plasma-Like Medium with dialyzed fetal bovine serum (HPLM+ds) (AID 1963879). Further: nearly all actives have a fitted effect of over 35% in size. Further: potency means the concentration at half of the fitted maximal effect. On Viability: series mostly up to about 46 µM. To be noted: Potency: viability. Summed up: as §1
Experiment [6] can be described thus: Quantitative highthroughput screen to assess conditional lethalithy of P12 Ichikawa cells grown in RPMI1640 with dialyzed fetal bovine serum (RPMI+ds) (AID 1963880).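 Further: 100% = DMSO wells and 0% = empty wells on each plate; nearly all actives have a fitted effect of over 35% in size.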 The following applies: Potency: P12-Ichikawa viability. In outline: as §1
A short description of experiment [7]: Quantitative highthroughput screen to assess conditional lethalithy of P12 Ichikawa cells grown in RPMI1640 with untreated serum (RPMI+s) (AID 1963881). To be noted: Potency: viability. Summed up: as §1
The nature of experiment [8]: Quantitative highthroughput screen to assess conditional lethalithy of SEM cells grown in Human Plasma-Like Medium with dialyzed fetal bovine serum (HPLM+ds) (AID 1963882). Further: nearly all actives have a fitted effect of over 35% in size. Further: potency means the concentration at half of the fitted maximal effect. On Viability: series mostly up to about 46 µM. In outline: as §1
Experiment [9] is described as follows: Quantitative highthroughput screen to assess conditional lethalithy of SEM cells grown in RPMI1640 with unreated serum (RPMI+s) (AID 1963883). In outline:
as §1

The nature of experiment [10]: Cellular viability qHTS for adrenocortical cancer (ACC) cell line SW-13 (AID 1963989). Further: nearly all actives have a fitted effect of over 65% in size. Further: potency means the concentration at half of the fitted maximal effect.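 On activity (max response): cells grown in serum-free medium with ITS supplement; on the % scale 0 is the no-effect control and ±100 the full control effect.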 The following applies: SW-13 ACC cells viability, CellTiter-Glo, 48 h; activity (max response): stronger effect = lower value. In outline: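 Here, serum-free SW-13 cultures were dosed up to 46 uM. Following 48 h, ATP-dependent luminescence (CellTiter-Glo) reported viable cells, and logistic modeling produced IC50 values.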

The nature of experiment [11]: Cellular viability qHTS for adrenocortical cancer (ACC) cell line NCI-H295R (AID 1963990). Further: nearly all actives have a fitted effect of over 60% in size. Further: potency means the concentration at half of the fitted maximal effect. Summed up: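 Viability of NCI-H295R after 48 h of treatment (final up to 46 uM) measured through cellular ATP luminescence.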
The nature of experiment [12]: Quantitative highthroughput screen to assess conditional lethalithy of SEM cells grown in RPMI1640 with dialyzed fetal bovine serum (RPMI+ds) (AID 1963884). Further: nearly all actives have a fitted effect of over 35% in size. Further: potency means the concentration at half of the fitted maximal effect.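 On Viability: series mostly up to about 46 µM; 100% = DMSO control wells and 0% = empty wells without cells.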 In outline: as §1

Several values for one entry are separate records, joined by “and”; a condition that tells them apart may be missing. Equal entries are not always repeated. Results filed as inconclusive are left out. A number with no mark means an inactive call. Activity calls are given as the source filed them. The call rests on the fitted dose curve; in most records, active means well fitted curve in the direction sought with a large enough effect; inconclusive means small, poorly fitted or top-dose-only effect, or another doubt; inactive means no such curve, though single readings can be large; an effect the other way counts as inactive or inconclusive.

In the case of `C[C@@H](NCCCc1cccc(C(F)(F)F)c1)c1cccc2ccccc12`, the Potency in experiment [1] was 10.6 µM (active); in experiment [10], 20.6 µM (active) and 25.1 µM (active); in [11], 5.17 µM (active) and 8.91 µM (active). Moreover, the Potency entry in experiment [2], in [3], in experiment [4], in [5], in [6] and in experiment [7] was “inactive” in each case. In addition, the Potency entry in experiment [8] and in experiment [9] was “inactive” throughout.

Regarding `C=C1C(=O)OC(CCCCCCCC)C1C(=O)O` (stereo not drawn), the Potency entry in experiment [1], in experiment [2], in [3], in [4], in experiment [5] and in [7] was “inactive” each time. The Potency result in experiment [8], in [9], in experiment [12] and in [11] was “inactive” in each case. Besides, the activity (max response) in experiment [10] was -7.15%.

As for `O=C1CCCC(=O)C1C(=O)c1ccc(C(F)(F)F)cc1[N+](=O)[O-]`, the Potency entry in experiment [1], in [2], in experiment [3], in [4], in experiment [5] and in [6] was “inactive” each time. Also, the Potency result in experiment [7], in experiment [8], in experiment [9], in experiment [12] and in [11] was “inactive” in each case. For the same compound, in [10], the activity (max response) was 6.97%.

As for `NC(=O)c1cccc(-c2cccc(OC(=O)NC3CCCCC3)c2)c1`, the Potency entry in experiment [1], in experiment [2], in experiment [3], in experiment [4], in experiment [8] and in experiment [11] was “inactive” throughout. The Potency in [5] is 0.332 µM (active). Besides, the activity (max response) in experiment [10] is -29.9%.

Take `CC1=C[C@@H]2[C@@H]([C@@H](O)C[C@@]3(C)[C@H]2C[C@@H](C)[C@]3(O)C(=O)CO)[C@@]2(C)Cc3cnn(-c4ccccc4)c3C=C12`: the Potency in [1] is 0.731 µM (active); in experiment [8], 0.0372 µM (active); in experiment [12], 0.0526 µM (active); in experiment [10] it was 22.4 µM (active); in experiment [11], 8.91 µM (active). Also, the Potency result in [2] and in experiment [3] was “inactive” in each case.

For the compound `CNC(=O)c1ccc(Nc2ncc(C(F)(F)F)c(NCc3nccnc3N(C)S(C)(=O)=O)n2)cc1`, the Potency in [1] was 130 nM (active) and 332 nM (active); in experiment [8] it was 1.48 µM (active); in [12], 0.933 µM (active); in experiment [11] it was 7.94 µM (active). The Potency entry in experiment [2], in [3], in [5], in [6] and in experiment [7] was “inactive” each time.

These data come from PubChem BioAssay (NCATS).
